Screening data: PubChem, National Center for Advancing Translational Sciences (NCATS)
Only some compounds are listed: those with a hit (about 2.7% of all), similar ones and a draw of the others.
A549 viability: A549 cytotoxicity, counter-screen for Nrf2 inhibitors; Potency, µM (titrated, usually from 46 µM), without a hit: top-dose activity change, negative = cytotoxicity, most hits filed as inhibitors; 390,000 tested, 0.16% active; A549 ARE-Fluc cells, CellTiter-Fluor viability, 18-24 h; note: potency is the fitted concentration of half-maximal effect; % is set by controls: 0 for no effect and ±100 for the full control effect
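A549 ARE_Fluc cells in 5% FBS OPTI-MEM were exposed to compounds in concentration-response for 18-24 h at 37 deg C. Viability was read by CellTiter-Fluor fluorescence (Ex 405/Em 525) after 30 min, before the luciferase read.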
ERG-DNA inh: ERG Ets/DNA interaction inhibition. P11308. fluorescence polarization, His-ERG Ets domain / labelled DNA. Potency, µM (series often up to 76.9 µM), without a hit: top-dose FP activity, negative = inhibition, hits mostly inhibitors. 370,000 tested, 0.028% active; active = well fitted inhibition curve with a large enough effect in the polarisation, with a control signal flat; inconclusive = small, poorly fitted or top-dose-only effect, or effect the other way, or a change in a side signal; inactive = no such curve, though single readings can be large or run the other way; the % refers to the polarisation;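 note: polarization taken with two DNA probes labelled with fluorescein and Texas red; potency is the fitted concentration of half-maximal effect; % of control where 0% means no effect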
Target sequence (P11308 whole entry, looked up, the tested form may be a part): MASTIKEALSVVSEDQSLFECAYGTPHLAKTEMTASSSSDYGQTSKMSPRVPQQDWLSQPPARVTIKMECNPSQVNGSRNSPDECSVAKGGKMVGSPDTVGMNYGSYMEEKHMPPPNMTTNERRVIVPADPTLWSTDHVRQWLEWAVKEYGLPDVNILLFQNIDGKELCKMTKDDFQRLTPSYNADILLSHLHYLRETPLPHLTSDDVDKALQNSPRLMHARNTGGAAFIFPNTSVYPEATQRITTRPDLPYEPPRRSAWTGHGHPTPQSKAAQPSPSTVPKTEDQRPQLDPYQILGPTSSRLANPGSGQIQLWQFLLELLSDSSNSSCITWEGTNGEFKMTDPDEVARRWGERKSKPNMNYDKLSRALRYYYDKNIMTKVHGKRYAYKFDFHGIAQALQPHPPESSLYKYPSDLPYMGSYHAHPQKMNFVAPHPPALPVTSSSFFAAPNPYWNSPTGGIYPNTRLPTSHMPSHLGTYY
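His-tagged ERG Ets domain (1 uM in the protein solution; 300mM KCl, 50mM Tris-HCl, 1mM EDTA, 1mM DTT, pH 7.5) received compound, then a probe mix of 5 nM fluorescein-DNA and 100nM Texas-615-DNA. Fluorescence polarization was read for both dyes.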
Nrf2 block: blocks Nrf2 signaling | A549 ARE-Fluc reporter, luciferase luminescence, 18-24 h | Potency, µM (titrated, usually from 46 µM), without a hit: top-dose activity change, negative = inhibition, hits mostly inhibitors | 360,000 tested, 2.1% active | AID 504444; note: potency is the fitted concentration of half-maximal effect; % is set by controls: 0 for no effect and ±100 for the full control effect; nearly all actives have a fitted effect of over 60% in size
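Two sequential reads on A549 ARE_Fluc cells exposed to compound for 18-24 h: a CellTiter-Fluor fluorescence read for viability, then a luciferase luminescence read for Nrf2/ARE activity.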
ALOX12 inh: ALOX12 (human) lipoxygenase inhibition; purified 12hLO, xylenol orange hydroperoxide absorbance; Potency, µM (titrated, usually from 108 µM), for inactives: at the highest dose activity change, negative = inhibition, most hits filed as inhibitors; AID 1671190; P18054; 580,000 tested, 1.1% active; note: potency is the fitted concentration of half-maximal effect; % is set by controls: 0 for no effect and ±100 for the full control effect
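Hydroperoxide product was detected by ferrous iron/xylenol orange as the 573 to 405 nm absorbance ratio. Arachidonic acid at 40 uM (final) was turned over for 30 min at room temperature by 150 nM human 12hLO, pH 7.0 Hepes buffer, after 15 min compound preincubation.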
LDHA inh: inhibitors of human lactate dehydrogenase A | P00338 | purified LDHA, NADH/diaphorase-resazurin fluorescence; active compounds read low | activity change, % (values are at about 110 or 230 µM) | 480,000 tested, 0.15% active | AID 1347041; in the data active = activity change below about -30%; inconclusive = mostly about -25% to -30%;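 note: plate controls were DMSO wells for no effect and wells without enzyme for full effect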
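Human LDH5 (2 nM) was incubated with 0.06 mM NADH and 0.2 mM pyruvate for 5 min at room temperature in Tris pH 7.4. Remaining NADH was coupled through diaphorase/resazurin, and resorufin fluorescence was read at 0 and 20 min.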
Nrf2 activator: Nrf2 pathway activation. AREc32 ARE-luciferase reporter (MCF7-derived line), luminescence, 24 h. Potency, µM (highest dose often 46.1 µM), inactives show top-dose activation, hits mostly activators. 410,000 tested, 0.31% active. AID 624171; note: potency is the fitted concentration of half-maximal effect; % of control where 0% means no effect; nearly all actives have a fitted effect of over 65% in size
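Each well held 1000 AREc32 cells, which were incubated with compound for 24 hr at 37 deg C after overnight attachment, and ARE reporter activity was quantified by firefly luciferase luminescence.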
The depositor's hits bear a star; u = inconclusive; x = no result shown; [ ] = another dose, or the depositor's remark. Unless noted, calls come from the whole dose curve; as a rule, active = well fitted curve in the direction sought with a large enough effect; inconclusive = small, poorly fitted or top-dose-only effect, or another doubt; inactive = no such curve, though single readings can be large; an effect the other way counts as inactive or inconclusive.

SMILES	A549 viability	ERG-DNA inh	Nrf2 block	ALOX12 inh	LDHA inh	Nrf2 activator
COc1ccc(-n2cc(-c3ccccc3)[n+]3c2CCCCC3)cc1	-14%	-4%	8.2µM*	4%	-7	0%
NC(=O)c1nc(Nc2ccccc2)sc1NC(=O)c1c(F)cccc1F	23%	-3%	x	-14%	-10	u
Cc1occc1C(=O)N(C)CC1CCCN(CCc2ccc(Cl)cc2)C1 (stereo not drawn)	x	x	x	45µM*	-5	4%
C#CCOc1ccc(/C=C2/C(=O)ON=C2C)cc1Cl	0%	25%	3%	8.9µM*	-7	0%
COc1ncccc1CNC(=O)c1nccnc1N	x	x	x	u	-1	x
Cc1cn([C@H]2C[C@H](O)[C@@H](CNS(=O)(=O)N3CCCC3)O2)c(=O)[nH]c1=O	x	x	x	7.9µM*	0	0%
C/C(=N/Nc1ccc([N+](=O)[O-])cc1)c1ccccn1	x	x	x	u	-1	x
COc1cc(OC)c(OC)cc1/C=C1/Cc2ccccc2C1=O	16%	-1%	3%	0%	1	5.6µM*
COC(=O)CCN(C(=O)c1ccc(N2CCCCC2)c([N+](=O)[O-])c1)c1ccccn1	-2%	0%	-4%	-1%	-2	0%
Cc1ccc(-c2cc(C(=O)Nc3nnc(C4CC4)s3)c3ccccc3n2)o1	x	x	x	7.9µM*	3	x
Cc1csc2c(=O)sc(NC(=O)c3cccs3)nc12	-11%	1%	u	16%	-9	3.5µM*
Cc1ccc(C2=NN(C(=O)CCC(=O)O)C(c3cn(-c4ccccc4)nc3-c3ccc(C)cc3)C2)cc1 (stereo not drawn)	u	2%	-17%	-28%	-5	-1%
Cc1ccsc1C(=O)N1CCC1(C)C(=O)NS(=O)(=O)c1cccc(F)c1 (stereo not drawn)	x	x	x	-9%	-7	0%
COc1ccc(-c2cc(C)no2)cc1S(=O)(=O)Nc1cccc(C(F)(F)F)c1	5%	4%	18µM*	-29%	-4	1%
Cc1ccc(CNC(C)C23CC4CC(CC(C4)C2)C3)o1 (stereo not drawn)	x	x	x	-5%	-3	x
Cc1cc(C)c(C(=O)/C=C/c2ccco2)cc1C	x	x	x	u	7	x
CCn1c(=S)[nH]c2sc3c(c2c1=O)CCCC3	0%	4%	-25%	u	-4	3%
O=C1c2ccccc2-c2onc3ccc(N4CCCC4)c1c23	-10%	18µM*	-25%	u	12	10%
COc1ccc(-c2cc(CNc3nc(NC(C)C)nc4cc(-c5ccccc5)sc34)on2)cc1	x	x	x	45µM*	-4	-3%
CCc1nn2c(=O)cc(CNc3ccccc3C(=O)NC3CC3)nc2s1	x	x	x	u	6	x
CCN1C(=O)/C(=C\C=C\c2ccccc2[N+](=O)[O-])SC1=S	u	16%	17%	u	4	5µM*
O=C(CC1CCCCC1)N1CCC2(CC1)NC(=O)N(c1cccc(F)c1)N2	x	x	x	2.8µM*	x	x
Cc1ccc(NCC(=O)N/N=C\C(Br)=C\c2ccccc2)cc1	-16%	x	3%	u	3	u
O=C(Nc1cccc(Cl)c1)c1ccc(F)c(S(=O)(=O)N2CCN(c3ccccn3)CC2)c1	-9%	10%	21µM*	u	-5	4%
Clc1cccc(CSc2cccc3cccnc23)c1	x	x	x	u	2	x
SMILES	A549 viability	ERG-DNA inh	Nrf2 block	ALOX12 inh	LDHA inh	Nrf2 activator
Cc1ccc(NC(=O)c2cnc(N3CCCCC3)c3ccccc23)cc1F	x	x	x	-43%	4	x
COC(=O)c1c(C)oc2ccc(N(C(=O)c3ccncc3)S(=O)(=O)c3ccc(C)cc3)cc12	u	0%	10µM*	x	-5	0%
C/C(CCc1ccccc1)=N\NC(=S)NCCc1ccccc1	6%	-5%	4%	40µM*	-2	8%
CC(=O)c1ccc(NC(=O)CSc2nc(=O)n(CCN3CCOCC3)c3c2CCC3)cc1	1%	-3%	-1%	6%	-9	3%
CCC(=O)N1CCc2cc(S(=O)(=O)NC(CC(C)C)C(=O)NCc3cccc(OC)c3)ccc21 (stereo not drawn)	0%	1%	u	0%	-31*	0%
COc1ccc(C2=Nc3ccccc3N(C(=O)c3ccc(C)cc3)C2C(=O)NCc2ccccc2)cc1 (stereo not drawn)	x	x	x	3.5µM*	2	x
CC1(c2ccccc2)CC(C)(C)N2C(=O)C3(C(C#N)=C(N)Oc4cc(O)ccc43)c3cccc1c32 (stereo not drawn)	u	-1%	21µM*	5%	-3	0%
CCN(CC)S(=O)(=O)c1cccc(NC(=O)CC2CCCC2)c1	7%	7%	-3%	3%	0	-1%
COc1ccc(-n2cnc3c2NC(=O)CC3c2cccnc2)c(OC)c1 (stereo not drawn)	x	x	x	u	90	x
Cn1nc(C(C)(C)C)cc1NC(=O)c1ccccc1	x	x	x	u	-4	x
CCOc1ccccc1C(=O)OCC(=O)Nc1cccc(S(=O)(=O)N2CCCC2)c1	-5%	-16%	9%	29%	-7	0%
COc1ccccc1OCC(=O)Nc1ccc(S(=O)(=O)N2CCCC2)cc1	-3%	8%	1%	-9%	0	1%
CCCC(=O)Nc1ccc(Sc2ccc([N+](=O)[O-])cc2)cc1	-6%	-1%	u	10%	-7	3%
CC1(C)C(c2ccccc2)=NC(c2ccc(Br)cc2)N1O (stereo not drawn)	-3%	3%	-26%	7.9µM*	0	2%
CC(=O)Nc1ccc(OCC(O)Cn2c(C)nc3ccccc32)cc1 (stereo not drawn)	5%	-1%	-16%	27%	7	0%
CC(=O)N1c2ccc(S(=O)(=O)N3CCC(C(=O)Nc4ccc(F)cc4)CC3)cc2CC1C (stereo not drawn)	-11%	-6%	u	3%	-3	0%
